Screening data (PubChem)
Most compounds without a hit are left out; they make up all but 17% or so of the library.
TGFb SMAD3 inh = TGF-b pathway inhibition | HepG2 CAGA-GFP TGF-b/SMAD3 reporter, GFP fluorescence, 18 h; TGF-beta stimulated, 500 pg/mL final | Potency, µM (top dose mostly 46.1 µM), for the others: at the top dose activity, negative = inhibition, actives largely listed as inhibitors | actives 1.2% (n = 410,000) | AID 588855; also: % is scaled to controls: 0 for no effect and ±100 for the full control effect; nearly all actives have a fitted effect of over 65% in size
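Per well, imaged GFP fluorescence of HEPG2 CAGA-GFP cells gives the signal; cells get compound, then TGF-beta (500 pg/mL final), 18 h at 37 degrees C; %Activity versus -TGF-beta and +DMSO controls.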
TDP1 cell CPT = growth inhibition of DT40 Tdp1-/-;hTDP1 cells with camptothecin (screen for TDP1 inhibitors) | chicken DT40 Tdp1-/-;hTDP1 cells + 20 nM CPT, ATP luminescence, 48 h | Potency, µM (top dose mostly 46.2 µM), inactives show at the highest dose activity change, negative = growth inhibition, hits mostly inhibitors | actives 12% (n = 420,000); also: % is scaled to controls: 0 for no effect and ±100 for the full control effect; nearly all actives have a fitted effect of over 55% in size
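Chicken DT40 Tdp1-/- cells complemented with human TDP1, 400 cells/well, exposed to compounds plus 20 nM camptothecin for at least 48 h at 37 C; viability read as ATP content by CellTiter-Glo luminescence.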
DT40 TDP1 no CPT = qHTS for Inhibitors of human tyrosyl-DNA phosphodiesterase 1 (TDP1): qHTS in cells in absence of CPT | actives 15% (n = 420,000) | Potency, µM (highest dose often 46.2 µM), without a hit: top-dose activity change, negative = growth inhibition, most hits filed as inhibitors | DT40 Tdp1-/- hTDP1 cells, no CPT, ATP luminescence, 48 h; also: % is scaled to controls: 0 for no effect and ±100 for the full control effect; nearly all actives have a fitted effect of over 55% in size
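Compound effects on proliferation are scored in DT40 Tdp1-/-;hTDP1 cells in the absence of CPT. ATP levels (CellTiter-Glo luminescence) are recorded after a ≥48 hr, 37 °C incubation.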
HepG2 tox = counter-screen for TGF-b inhibitors: cytotoxicity in HepG2 cells | Potency, µM (doses to about 46.1 µM), without a hit: at the highest dose activity change, negative = cytotoxicity, usual class: cytotoxic | actives 0.76% (n = 410,000) | HepG2 CAGA-GFP viability, ATP luminescence, 18 h
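HepG2 CAGA-GFP cells (1000/well, DMEM with 1% FBS) received compound, then TGF-beta at 500 pg/mL final, and were incubated 18 hours at 37 degrees C. Viability was read by CellTiter-Glo luminescence. Media-only wells were set as complete cell-killing and DMSO as no toxicity.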
ATXN2 expr inh = inhibitors of ATXN2 expression; HEK-293 ATXN2-luciferase reporter, luminescence, 24 h; Potency, µM (top dose mostly 57 µM), without a hit: top-dose activity change, negative = inhibition, hits mostly inhibitors; actives 0.72% (n = 360,000); also: % is scaled to controls: 0 for no effect and ±100 for the full control effect; nearly all actives have a fitted effect of over 55% in size
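ATXN2-luciferase reporter cells (luciferase flanked by upstream and downstream ATXN2 gene portions) were treated 24 h at 37 °C with compounds at up to 57 uM. SteadyGlo luminescence gave expression; GF-AFC fluorescence gave viability.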
ATXN viability = cell viability loss in ATXN counter-screen; S2 cells (HEK-293 line with an ATXN2-luciferase reporter) viability, CellTiter-Fluor protease fluorescence, 24 h; Potency, µM (titrated, usually from 56.7 µM), most hits filed as cytotoxic; actives 0.49% (n = 400,000); AID 651635; also: nearly all actives have a fitted effect of over 40% in size
* = called active by the depositor; i = inactive; ? = inconclusive; . = no result shown; [ ] = dose if it differs, or a comment. Calls follow the shape of the dose curve; as a rule, active = well fitted curve in the direction sought with a large enough effect; inconclusive = small, poorly fitted or top-dose-only effect, or another doubt; inactive = no such curve, though single readings can be large; an effect the other way counts as inactive or inconclusive. Potency is read from the fitted curve at half-maximal effect.

SMILES | TGFb SMAD3 inh | TDP1 cell CPT | DT40 TDP1 no CPT | HepG2 tox | ATXN2 expr inh | ATXN viability
CC(C)(C)OC(=O)NCCCCCNC(=O)c1[nH]cnc1C(=O)Nc1ccc(Cl)cc1 | ? | ? | 15µM* | 18µM* | ? | ?
O=c1c2sccc2n(Cc2cccc(F)c2)c(=O)n1-c1ccc(F)cc1 | -13% | 15µM* | 18µM* | 2% | -8% | i
O=C1NCCN(Cc2ccc(F)cc2)C1=O | -4% | 0% | 0% | 3% | 9% | i
O=C(NCC(c1cccs1)N1CCOCC1)c1ccc(OCc2ccccc2)cc1 (stereo not given) | -19% | 15µM* | 21µM* | -23% | -16% | i
CCOC(=O)C1(Cc2ccccc2)CCCN(C(=O)C=C(C)C)C1 (stereo not given) | 6% | ? | -51% | -1% | 81% | i
O=C(Nc1nnc(-c2ccc3c(c2)CCCC3)o1)C1COc2ccccc2O1 (stereo not given) | -19% | ? | ? | -17% | -37% | i
C=CCNC(=S)N/N=C/c1cn(C)c2ccccc12 | ? | ? | ? | 10% | 9% | i
COc1ccc(-n2c3c(cc(C(=O)NCc4ccco4)c2=O)C(=O)CC(C)(C)C3)cc1 | 18% | -4% | -14% | 5% | 4% | i
COc1nccnc1NS(=O)(=O)c1ccc(N=Cc2c(C)[nH]n(-c3ccc(C)c(C)c3)c2=O)cc1 | ? | 8.2µM* | 9.2µM* | 10µM* | 12% | i
CC(C)(C)c1ccc(S(=O)(=O)Nc2ccc(C(O)(C(F)(F)F)C(F)(F)F)cc2)cc1 | 13µM* | 16µM* | 16µM* | 20µM* | ? | 18µM*
O=C(C[N+]12CCCc3cccc(c31)CCC2)c1ccccc1 | ? | ? | 10µM* | -35% | . | .
Cc1ccccc1-c1nnc(CN2CCN(c3ccccn3)CC2)o1 | 11% | -16% | -15% | -6% | -14% | i
Cc1cc(C)c(/C=N/NC(=O)c2nnn(-c3nonc3N)c2CN2CCC(C)CC2)c(C)c1 | ? | ? | 21µM* | -127% | -23% | ?
O=C(NC1CCCC1)C(C1CC1)n1c(-c2ccccn2)nc2ccccc21 (stereo not given) | . | 9.2µM* | 7.3µM* | . | . | .
O=C(CSc1ncnc2sc3c(c12)CCCC3)c1ccccc1 | 6% | 29µM* | ? | -8% | 42% | i
Cc1ccccc1Nc1nn2c(=O)c3ccc(C(=O)NCc4ccccc4)cc3nc2s1 | ? | 16µM* | 16µM* | -102% | . | .
CC(C)(C)[C@H]1COC(=O)CC/C=C\C[C@@H](CC(=O)N[C@H](CO)Cc2ccccc2)C(=O)N1 | 17% | -3% | -2% | 24% | 2% | i
O=C(Nc1nc2c(s1)CCCC2)c1ccc(N2C(=O)CCC2=O)cc1 | 4% | 1% | 1% | -2% | 30% | i
COc1ccc(NC(=O)[C@@H](c2ccccc2)N2Cc3ccccc3C2=O)cc1OC | 10% | -19% | -25% | 13% | -2% | i
CC(=O)Nc1ccc(NC(=O)c2cc(-c3cc(C)cc(C)c3O)n[nH]2)cc1 | -17% | 12µM* | 16µM* | -6% | . | i
FC(F)(F)C(F)(F)c1nc2nc(Cl)c(Cl)nc2[nH]1 | -18% | ? | ? | -15% | . | i
O=C(CN1CCN(Cc2ccccc2)CC1)N/N=C/C=C/c1ccccc1[N+](=O)[O-] | -13% | -19% | ? | -5% | 5% | i
COC(=O)CC1C2(C)CC34OC5(C)O[C@@]6(C7/C(=C(/O)C(C)C)C(=O)OC(c8ccoc8)[C@]7(C)C(OC(C)=O)C(OC(C)=O)[C@]6(O5)[C@@]13C)C(OC(C)=O)[C@]4(O)C2OC(=O)C(C)C (stereo not given in full) | . | -14% | -4% | . | . | .
Brc1cc2ccccc2[n+](Cc2ccccc2)c1 | 0% | ? | 12µM* | -20% | -16% | i
O=C(/C=C/c1cccs1)N1CCC2(CC1)Oc1ccc(Cl)cc1C(=O)C21CC(c2ccccc2)=NO1 (stereo not given) | 1% | -3% | -11% | 8% | 5% | i
SMILES | TGFb SMAD3 inh | TDP1 cell CPT | DT40 TDP1 no CPT | HepG2 tox | ATXN2 expr inh | ATXN viability
O=c1c(-c2cc(-c3ccccc3)nc3c2COc2ccc(Cl)cc2-3)coc2ccc(F)cc12 | 3% | 3% | 7% | -1% | -3% | i
CN(C)S(=O)(=O)N1CCC(Oc2cccc(C(=O)NC3CCCCC3)c2)CC1 | -16% | 18µM* | ? | -26% | -17% | i
CN(C)c1ccc(-c2nccc(NCc3ccccc3)n2)cc1 | . | ? | 16µM* | . | . | .
CN(C)S(=O)(=O)N1CCC(Oc2ccc(C(=O)NC3CCCCC3)cc2)CC1 | ? | -32% | ? | -24% | -17% | i
NC(=S)N/N=C1\CC(n2nnn(-c3cccc(Cl)c3)c2=S)C2COC1O2 (stereo not given) | -3% | 2% | ? | -2% | -23% | i
COc1cccc(CN2CCC2(C)C(=O)Nc2ccc(C)c(O)c2)c1F (stereo not given) | 8% | 12µM* | 12µM* | -37% | -21% | ?
CCn1c(/N=C/c2ccccc2O)nc2ccccc21 | -4% | 20% | 7% | -1% | 5% | i
O=C(NCc1ccc(Cl)cc1)C1CCN(C(=O)Cc2ccccc2)CC1 | 0% | -8% | -4% | 4% | 2% | i
CSCCC1NC2(C(=O)Nc3c(C)cc(Cl)cc32)[C@@H]2C(=O)N(C3CCCC3)C(=O)[C@H]12 (stereo not given in full) | ? | ? | 21µM* | -33% | 4% | i
Cc1ccc(C)c(SCC(=O)N(C)C2CCS(=O)(=O)C2)c1 (stereo not given) | -5% | -6% | 2% | -1% | 2% | i
Cc1cc2c(c(-c3cnccn3)c1)OC(CNC(=O)c1c(F)cccc1Cl)C2 (stereo not given) | . | 10%[9.04 µM] | ? | . | . | i
CC(C)C(=O)Nc1nc2c(ncn2[C@H]2CC(O)[C@@H](CO)O2)c(=O)[nH]1 (stereo not given in full) | -8% | 11µM* | 13µM* | -10% | . | .
